Results reported in PubChem BioAssay (Tox21).
Results filed as inconclusive are left out. Unmarked numbers belong to inactive results. Activity calls are given as the source filed them.
% is scaled to controls: 0 for no effect and ±100 for the full control effect.

The compounds below were run against Estrogen receptor beta (Homo sapiens) (UniProt Q92731) (assay: qHTS assay to identify small molecule agonists of the estrogen receptor beta (ER-beta) signaling pathway (AID 1259377; active = well fitted activation curve with a large enough effect in the signal ratio in the repeat runs, not every such curve was filed as active; the % refers to the signal ratio; also: potency is read from the fitted curve at half-maximal effect)). Conditions: ER-beta-UAS-bla HEK293T, beta-lactamase FRET ratio, 16 h; series mostly up to 92.4 µM; activation: at the top concentration.
Chain of Estrogen receptor beta (Homo sapiens) (Q92731 whole entry, looked up): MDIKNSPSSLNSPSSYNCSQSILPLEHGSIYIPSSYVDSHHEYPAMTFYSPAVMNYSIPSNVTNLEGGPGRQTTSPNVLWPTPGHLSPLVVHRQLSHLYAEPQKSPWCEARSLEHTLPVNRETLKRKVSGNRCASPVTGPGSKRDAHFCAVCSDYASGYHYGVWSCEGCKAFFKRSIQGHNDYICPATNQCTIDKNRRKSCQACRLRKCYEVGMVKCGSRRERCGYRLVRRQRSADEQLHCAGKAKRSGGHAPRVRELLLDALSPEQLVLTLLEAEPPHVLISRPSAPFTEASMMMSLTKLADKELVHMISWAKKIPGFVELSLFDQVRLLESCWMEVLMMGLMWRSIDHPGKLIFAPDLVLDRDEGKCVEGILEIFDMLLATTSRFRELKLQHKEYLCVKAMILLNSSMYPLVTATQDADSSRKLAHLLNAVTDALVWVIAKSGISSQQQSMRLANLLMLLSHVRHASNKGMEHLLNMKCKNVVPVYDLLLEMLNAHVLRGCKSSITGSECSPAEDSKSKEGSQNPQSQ
Method in brief: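 ER-beta-UAS-bla HEK293T (GripTite) cells carrying a UAS-driven beta-lactamase reporter, in medium with 2% charcoal-stripped FBS, were exposed to compounds for 16 hr at 37C; LiveBLAzer B/G FRET substrate was then added and fluorescence read after 2 hours at room temperature.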
For `COC(=O)c1ccccc1CS(=O)(=O)NC(=O)Nc1nc(OC)cc(OC)n1`, the “activation” value was 1.07%.
With `BrCCc1ccccc1` the “activation” value was 1.92%.
`COc1cc(CC(C)N)cc(OC)c1OC` (stereo not given) was tested, and the “activation” value was 1.68%.
For `ClC(Cl)(Cl)Cl`, the “activation” value was -0.387%.
`COC(=O)c1ccc(CBr)cc1` was tested, and the “activation” value was 1.18%.
`COc1cc(CCN)cc(OC)c1OC` was tested, and the “activation” value was -0.913%.
In the case of `Oc1ccc2c3c1O[C@H]1[C@@H](O)C=C[C@H]4[C@@H](C2)NCC[C@@]341`, the “activation” value is reported as -0.839%.
With `O=C(Cl)CCl` the “activation” value was -0.544%.
For `CC(C)NCC(O)c1ccc([N+](=O)[O-])cc1` (stereo not given), the “activation” value was -0.605% [at 42.5 µM].
In the case of `CCOP(=S)(OCC)Oc1ccc(Cl)cc1Cl`, the “activation” value is reported as 0.705%.
For `O=C(O)C(F)(F)C(F)(F)C(F)(F)C(F)(F)C(F)(F)C(F)(F)F`, the “activation” value was -2.87%.
In the case of `NC1(c2ccccc2)CCCCC1`, the “activation” value is reported as -1.93%.
`COc1ccc(CN2CCNCC2)c(OC)c1OC` was tested, and the “activation” value was -0.215% [at 42.5 µM].
With `CC(C)(C)C(=O)Cl` the “activation” value was -0.686%.
In the case of `Cc1ccc(S(=O)(=O)N[C@@H](CCCCN)C(=O)CCl)cc1`, the “activation” value is reported as 5.28% [at 42.5 µM].
With `C#CC(C)(C)O` the “activation” value was 0.239%.
With `C=C(Cl)CCl` the “activation” value was -1.94%.
With `Oc1ccc(Cc2ccc(O)cc2)cc1` the Potency was 5.49 µM (active).
For `O=C(O)CBr`, the “activation” value was -0.427%.
`CC#Cc1cc(C)nc(Nc2ccccc2)n1` was tested, and the “activation” value was 1.13%.
In the case of `COC1=CC(=O)O[C@@H](/C=C/c2ccccc2)C1`, the “activation” value is reported as -0.009%.
`CCCC(C)(COC(N)=O)COC(N)=O` was tested, and the “activation” value was -0.445%.
`CCOC(=O)C(SP(=S)(OC)OC)c1ccccc1` (stereo not given) was tested, and the “activation” value was 0.133%.
`CCc1cc(OC)c(C[C@H](C)N)cc1OC` was tested, and the “activation” value was -0.623%.
`C=C1C[C@@H]2[C@H](CC[C@]3(C)C(=O)CC[C@@H]23)[C@@]2(C)C=CC(=O)C=C12` was tested, and the “activation” value was -2.11% [at 42.5 µM].
With `CC(Cc1ccccc1)NCCn1cnc2c1c(=O)n(C)c(=O)n2C` (stereo not given) the “activation” value was -1.08%.
In the case of `COc1ccc2c(C(=O)c3ccc(Cl)cc3)c(C)n(CC(=O)O)c2c1`, the “activation” value is reported as 4.39% [at 42.5 µM].
`CCC1(CC)C(=O)C=CNC1=O` was tested, and the “activation” value was -1.23% [at 42.5 µM].
`CC[C@H](O)C(C[C@H](C)N(C)C)(c1ccccc1)c1ccccc1` was tested, and the “activation” value was -2.05%.
In the case of `CC1N=C(N)OC1c1ccccc1` (stereo not given), the “activation” value is reported as -3.86%.
For `O=C/C=C/c1ccco1`, the “activation” value was -1.12%.
`O=C(Cl)/C=C/C(=O)Cl` was tested, and the “activation” value was -1.5%.
For `C[C@H](N)C(=O)c1ccccc1`, the “activation” value was -3.09%.

The compounds below were run against Estrogen receptor beta (Homo sapiens) (UniProt Q92731) (assay: qHTS assay to identify small molecule antagonists of the estrogen receptor beta (ER-beta) signaling pathway (AID 1259378; active = well fitted inhibition curve with a large enough effect in the signal ratio in the repeat runs, not every such curve was filed as active; the % refers to the signal ratio)). Conditions: ER-beta-UAS-bla HEK293T, beta-lactamase FRET ratio, 16 h; series mostly up to 92.4 µM; activity, negative = inhibition: at the top concentration.
Method in brief: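 Antagonist mode: compounds added to beta-lactamase reporter HEK293T ER-beta-UAS cells stimulated with E2 (1nM final), 16 hr at 37C. LiveBLAzer B/G FRET substrate, 2 hours room temperature, fluorescence read-out.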
In the case of `COC(=O)c1ccccc1CS(=O)(=O)NC(=O)Nc1nc(OC)cc(OC)n1`, the “activity, negative = inhibition” value is reported as 0.0272%.
In the case of `BrCCc1ccccc1`, the “activity, negative = inhibition” value is reported as 3.9%.
For `CN(C)CCN(C)C`, the “activity, negative = inhibition” value was -12%.
In the case of `ClC(Cl)(Cl)Cl`, the “activity, negative = inhibition” value is reported as 0.36%.
For `COC(=O)c1ccc(CBr)cc1`, the “activity, negative = inhibition” value was -1.42%.
In the case of `O=C(Cl)CCl`, the “activity, negative = inhibition” value is reported as 5.3%.
`CCOP(=S)(OCC)Oc1ccc(Cl)cc1Cl` was tested, and the “activity, negative = inhibition” value was -7.05%.
In the case of `COc1ccc(CN2CCNCC2)c(OC)c1OC`, the “activity, negative = inhibition” value is reported as -6.8% [at 42.5 µM].
For `CC(C)(C)C(=O)Cl`, the “activity, negative = inhibition” value was 17.1%.
In the case of `C#CC(C)(C)O`, the “activity, negative = inhibition” value is reported as 7.16%.
For `CCOC(=O)Nc1cccc(OC(=O)Nc2ccccc2)c1`, the “activity, negative = inhibition” value was -14.5%.
For `CCCC(C)(COC(N)=O)COC(N)=O`, the “activity, negative = inhibition” value was 8.39%.
`CCc1cc(OC)c(C[C@H](C)N)cc1OC` was tested, and the “activity, negative = inhibition” value was -18.5%.
For `C=C1C[C@@H]2[C@H](CC[C@]3(C)C(=O)CC[C@@H]23)[C@@]2(C)C=CC(=O)C=C12`, the “activity, negative = inhibition” value was -12.7% [at 42.5 µM].
For `CC(Cc1ccccc1)NCCn1cnc2c1c(=O)n(C)c(=O)n2C` (stereo not given), the “activity, negative = inhibition” value was 20.5%.
In the case of `CC[C@H](O)C(C[C@H](C)N(C)C)(c1ccccc1)c1ccccc1`, the “activity, negative = inhibition” value is reported as -15.8%.
For `O=C/C=C/c1ccco1`, the “activity, negative = inhibition” value was 7.04%.
